# In ChEMBL document CHEMBL2218924, “A broad activity screen in support of a chemogenomic map for kinase signalling research and drug discovery” (Biochem J, 2013):
# Target: Platelet-derived growth factor receptor alpha (Homo sapiens) (UniProt P16234)
# Details: at 1 µM
# Platelet-derived growth factor receptor alpha (Homo sapiens), sequence (P16234 whole entry): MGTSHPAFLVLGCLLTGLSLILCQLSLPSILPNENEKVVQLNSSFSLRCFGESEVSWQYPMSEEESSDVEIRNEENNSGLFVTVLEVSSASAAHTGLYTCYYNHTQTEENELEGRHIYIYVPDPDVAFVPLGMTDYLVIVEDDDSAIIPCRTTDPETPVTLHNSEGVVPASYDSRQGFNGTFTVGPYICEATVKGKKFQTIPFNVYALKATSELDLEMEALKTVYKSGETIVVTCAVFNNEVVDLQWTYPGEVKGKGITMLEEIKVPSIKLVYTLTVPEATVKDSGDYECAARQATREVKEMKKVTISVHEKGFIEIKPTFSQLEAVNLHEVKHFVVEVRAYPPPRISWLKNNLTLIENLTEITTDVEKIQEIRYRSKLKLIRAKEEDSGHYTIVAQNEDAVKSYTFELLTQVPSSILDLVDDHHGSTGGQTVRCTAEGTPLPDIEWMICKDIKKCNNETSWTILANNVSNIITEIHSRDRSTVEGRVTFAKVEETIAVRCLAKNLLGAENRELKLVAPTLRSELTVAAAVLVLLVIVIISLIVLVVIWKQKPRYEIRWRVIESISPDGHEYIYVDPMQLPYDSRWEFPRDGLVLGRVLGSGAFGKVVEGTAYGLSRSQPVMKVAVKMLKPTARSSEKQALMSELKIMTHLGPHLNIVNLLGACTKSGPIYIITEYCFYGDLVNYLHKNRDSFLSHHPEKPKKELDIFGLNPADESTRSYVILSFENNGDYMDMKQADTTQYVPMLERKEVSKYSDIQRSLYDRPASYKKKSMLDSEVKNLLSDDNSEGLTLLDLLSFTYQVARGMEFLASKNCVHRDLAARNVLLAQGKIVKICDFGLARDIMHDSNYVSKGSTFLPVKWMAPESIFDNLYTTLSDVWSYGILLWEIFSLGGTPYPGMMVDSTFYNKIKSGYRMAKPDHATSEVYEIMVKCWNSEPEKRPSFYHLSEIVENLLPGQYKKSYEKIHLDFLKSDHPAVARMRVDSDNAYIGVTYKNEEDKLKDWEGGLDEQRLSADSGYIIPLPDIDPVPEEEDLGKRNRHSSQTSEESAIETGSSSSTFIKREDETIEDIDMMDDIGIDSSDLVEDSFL
row,Compound,residual activity [%]
1,CO[C@H]1C[C@@H]2CC[C@@H](C)[C@@](O)(O2)C(=O)C(=O)N2CCCC[C@H]2C(=O)O[C@H]([C@H](C)C[C@@H]2CC[C@@H](O)[C@H](OC)C2)CC(=O)[C@H](C)/C=C(\C)[C@@H](O)[C@@H](OC)C(=O)[C@H](C)C[C@H](C)/C=C/C=C/C=C/1C,111
2,O=C(O)c1ccc2c3c1cccc3c(=O)n1c3ccccc3nc21,113
3,O=c1cc(-c2cccc3c2Sc2ccccc2S3)oc(N2CCOCC2)c1,106
4,CO[C@@H]1[C@H](N(C)C(=O)c2ccccc2)C[C@H]2O[C@]1(C)n1c3ccccc3c3c4c(c5c6ccccc6n2c5c31)C(=O)NC4,54
5,Oc1ccc(-c2nc(-c3ccc(F)cc3)c(-c3ccncc3)[nH]2)cc1,117
6,COc1ccc(S(=O)(=O)N(CCO)c2ccccc2CN(C)C/C=C/c2ccc(Cl)cc2)cc1,109
7,c1ccc(-c2n[nH]c3c2oc2ccccc23)cc1,33
8,O=C1NC(=O)/C(=C/c2ccc3c(c2)OC(F)(F)O3)S1,127
9,CCN(CC)C(=O)c1ccc(Nc2nc(OCC3CCCCC3)c3nc[nH]c3n2)cc1,65
10,O=C1Nc2ccccc2/C1=C1/Nc2ccccc2/C1=N\OCCC(O)CO (stereo not given),79
11,O=[N+]([O-])c1ccc(-c2nc(-c3ccc(F)cc3)c(-c3ccncc3)[nH]2)cc1,114
12,N#CC(C#N)=C(N)/C(C#N)=C/c1ccc(O)cc1,119
13,Ic1cccc(CSc2nnc(-c3ccncc3)o2)c1,104
14,Cc1ccc(NC2=CC(=O)c3sc(C)nc3C2=O)cc1,104
15,COc1cccc(-c2cc(=O)c3ccccc3o2)c1N,107
16,CN(C)CCCn1cc(C2=C(c3c[nH]c4ccccc34)C(=O)NC2=O)c2ccccc21,121
17,O=Nc1c(-c2c(O)[nH]c3ccccc23)[nH]c2ccccc12,87
18,COc1cc2ncc(-c3ccccc3)nc2cc1OC,84
19,COc1ccc(C(=O)Nc2sc3c(c2C(N)=O)CCCC3)cc1OC,87
20,C[C@@H](N)[C@H]1CC[C@H](C(=O)Nc2ccncc2)CC1,99
21,Cn1cc(/C=C2\C(=O)Nc3ccc(S(N)(=O)=O)cc32)c2ccccc21,77
22,O=c1c2ccccc2[nH]c(=S)n1CCN1CCC(=C(c2ccc(F)cc2)c2ccc(F)cc2)CC1,105
23,COc1cc2ncnc(N3CCN(C(=O)Nc4ccc(Oc5ccccc5)cc4)CC3)c2cc1OC,26
24,NC(=O)c1ccc2[nH]c(-c3ccc(Oc4ccc(Cl)cc4)cc3)nc2c1,115

# Target: Platelet-derived growth factor receptor alpha (Homo sapiens) (UniProt P16234)
# Details: at 10 µM
row,Compound,residual activity [%]
1,CO[C@H]1C[C@@H]2CC[C@@H](C)[C@@](O)(O2)C(=O)C(=O)N2CCCC[C@H]2C(=O)O[C@H]([C@H](C)C[C@@H]2CC[C@@H](O)[C@H](OC)C2)CC(=O)[C@H](C)/C=C(\C)[C@@H](O)[C@@H](OC)C(=O)[C@H](C)C[C@H](C)/C=C/C=C/C=C/1C,102
2,Cc1cc(Nc2nc(-c3ccccc3)nc3ccccc23)n[nH]1,26
3,O=C(O)c1ccc2c3c1cccc3c(=O)n1c3ccccc3nc21,114
4,CO[C@@H]1[C@H](N(C)C(=O)c2ccccc2)C[C@H]2O[C@]1(C)n1c3ccccc3c3c4c(c5c6ccccc6n2c5c31)C(=O)NC4,32
5,Oc1ccc(-c2nc(-c3ccc(F)cc3)c(-c3ccncc3)[nH]2)cc1,105
6,COc1ccc(S(=O)(=O)N(CCO)c2ccccc2CN(C)C/C=C/c2ccc(Cl)cc2)cc1,95
7,CC(=O)c1ccc(N2CCOCC2)cc1O,107
8,c1ccc(-c2n[nH]c3c2oc2ccccc23)cc1,5
9,O=C1NC(=O)/C(=C/c2ccc3c(c2)OC(F)(F)O3)S1,113
10,CCN(CC)C(=O)c1ccc(Nc2nc(OCC3CCCCC3)c3nc[nH]c3n2)cc1,18
11,O=C1Nc2ccccc2/C1=C1/Nc2ccccc2/C1=N\OCCC(O)CO (stereo not given),28
12,O=[N+]([O-])c1ccc(-c2nc(-c3ccc(F)cc3)c(-c3ccncc3)[nH]2)cc1,114
13,Ic1cccc(CSc2nnc(-c3ccncc3)o2)c1,97
14,Cc1ccc(NC2=CC(=O)c3sc(C)nc3C2=O)cc1,112
15,CCOc1cc2ncnc(Nc3cccc(Br)c3)c2cc1OCC,90
16,COc1cc2ncnc(Nc3ccc(NC(=O)c4ccccc4)cc3)c2cc1OC,81
17,COc1cccc(-c2cc(=O)c3ccccc3o2)c1N,110
18,CN(C)CCCn1cc(C2=C(c3c[nH]c4ccccc34)C(=O)NC2=O)c2ccccc21,78
19,O=Nc1c(-c2c(O)[nH]c3ccccc23)[nH]c2ccccc12,37
20,COc1cc2ncc(-c3ccccc3)nc2cc1OC,27
21,COc1ccc(C(=O)Nc2sc3c(c2C(N)=O)CCCC3)cc1OC,86
22,C[C@@H](N)[C@H]1CC[C@H](C(=O)Nc2ccncc2)CC1,102
23,Cn1cc(/C=C2\C(=O)Nc3ccc(S(N)(=O)=O)cc32)c2ccccc21,33
24,O=c1c2ccccc2[nH]c(=S)n1CCN1CCC(=C(c2ccc(F)cc2)c2ccc(F)cc2)CC1,97
25,COc1cc2ncnc(N3CCN(C(=O)Nc4ccc(Oc5ccccc5)cc4)CC3)c2cc1OC,6
26,NC(=O)c1ccc2[nH]c(-c3ccc(Oc4ccc(Cl)cc4)cc3)nc2c1,121
